Assay [1] in a line: ATG_NFI_CIS: Attagene CIS-FACTORIAL HepG2 Assay for human Nuclear Factor I (NFI) (AID 2282989). The following applies: HepG2 cis-regulatory reporter, NFI response element transcription; actives raise or lower the signal. In short, it runs like this:
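Read-out: reporter mRNA via RT-PCR plus capillary electrophoresis with fluorescence detection. Transiently transfected HepG2 (endogenous TF activity on cis promoters), 24 h compound exposure; gain or loss of signal fitted against DMSO.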

In assay [2] the target is Myc proto-oncogene protein (Homo sapiens) (UniProt P01106). Put plainly: ATG_Myc_CIS: Attagene CIS-FACTORIAL HepG2 Assay for human Myelocytomatosis (Myc) Proto-Oncogene Transcription Factor (AID 2282990). The following applies: HepG2, Attagene cis-reporter transcription factor activity; actives raise or lower the signal. In short, it runs like this: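 Transiently transfected HepG2 cells bearing cis-promoter reporter units for endogenous transcription factors; 24 h exposure. Reporter mRNA measured by RT-PCR, 6-FAM primer extension, HpaI cut and capillary electrophoresis; bidirectional fit relative to DMSO.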
Sequence of Myc proto-oncogene protein (Homo sapiens) (P01106 whole entry, looked up): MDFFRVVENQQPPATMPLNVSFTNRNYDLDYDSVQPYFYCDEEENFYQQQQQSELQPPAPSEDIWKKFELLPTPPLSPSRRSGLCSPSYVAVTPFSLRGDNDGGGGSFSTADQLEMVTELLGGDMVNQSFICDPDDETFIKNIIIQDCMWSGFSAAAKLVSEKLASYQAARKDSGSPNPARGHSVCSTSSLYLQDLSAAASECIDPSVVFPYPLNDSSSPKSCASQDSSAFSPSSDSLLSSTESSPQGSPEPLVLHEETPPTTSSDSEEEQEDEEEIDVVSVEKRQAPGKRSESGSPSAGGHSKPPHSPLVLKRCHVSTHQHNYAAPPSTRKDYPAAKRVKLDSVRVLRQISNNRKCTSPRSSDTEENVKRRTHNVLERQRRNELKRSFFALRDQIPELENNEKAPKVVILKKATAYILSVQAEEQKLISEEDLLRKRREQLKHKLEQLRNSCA

Assay [3] is described as follows: ATG_NF_kB_CIS: Attagene CIS-FACTORIAL HepG2 Assay for human Nuclear Factor Kappa B (NF-kB) (AID 2282991). Conditions: HepG2 Attagene cis-factorial NF-kB reporter mRNA; actives raise or lower the signal. The procedure, abridged: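 Read-out: reporter transcript levels quantified by RT-PCR plus capillary electrophoresis of 6-FAM-labelled, HpaI-cut fragments. Transfected HepG2 cells, 24 h compound exposure, endogenous NF-kB-driven cis element; gain or loss scored versus DMSO.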

Assay [4] in a line: ATG_NRF2_ARE_CIS: Attagene CIS-FACTORIAL HepG2 Assay for human Nuclear Factor Erythroid 2 Related Factor 2 (NFR2) response to Antioxidant Response Elements (ARE) (AID 2282992).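 On AC50: reporter mRNA level measured by RT-PCR and capillary electrophoresis fluorescence.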 The following applies: HepG2 Attagene ARE/NRF2 reporter, transcription factor activity; actives raise or lower the signal. The procedure, abridged:
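Endogenous transcription factor activity in human liver HepG2 cells is tracked via a cis-element-driven reporter within a multiplexed set. mRNA induction is read by RT-PCR and capillary electrophoresis after 24 h, with DMSO as baseline.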

Assay [5] in a line: ATG_Oct_MLP_CIS: Attagene CIS-FACTORIAL HepG2 Assay for human Octamer-Binding Transcription Factor (Oct) (AID 2282993). The following applies: HepG2 Attagene cis-factorial Oct reporter, mRNA; actives raise or lower the signal. The procedure, abridged: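 Read-out: reporter mRNA via RT-PCR plus capillary electrophoresis of 6-FAM-labelled fragments. Transiently transfected HepG2, 24 h exposure, endogenous TF activity on cis elements. Gain or loss of signal fitted relative to DMSO.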

The target in assay [6] is Cellular tumor antigen p53 (Homo sapiens) (UniProt P04637). Kind of assay: ATG_p53_CIS: Attagene CIS-FACTORIAL HepG2 Assay for human p53 Transcription Factor (AID 2282994). The following applies: HepG2 p53 cis-element reporter, Attagene mRNA; actives raise or lower the signal. In short, it runs like this:
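Steps: transfect HepG2 with multiplexed cis reporter constructs; dose chemicals 24 h; extract RNA, reverse-transcribe, PCR-amplify reporter sequences; FAM-label, HpaI-digest, resolve fragments by CE. Activity fitted both directions relative to DMSO.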

For assay [7], the target named is human Peroxisome Proliferator-activated Receptor alpha (PPARa), PPARA (gene 5465) (UniProt Q07869). Kind of assay: ATG_PPARa_TRANS: Attagene TRANS-FACTORIAL HepG2 Assay for human Peroxisome Proliferator-activated Receptor alpha (PPARa) (AID 2283001; active means hit-call score of the fitted dose curve at least 0.9, where 1 is the maximum). In short, it runs like this:
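HepG2, transient MRTU transfection, 24 h treatment. RT-PCR → FAM labelling → capillary electrophoresis. Fit vs DMSO, positive direction.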

Assay [8] addresses human Retinoic Acid Receptor beta (RARb), RARB (gene 5915) (UniProt P10826). Kind of assay: ATG_RARb_TRANS: Attagene TRANS-FACTORIAL HepG2 Assay for human Retinoic Acid Receptor beta (AID 2283004; active means hit-call score of the fitted dose curve at least 0.9, where 1 is the maximum). The procedure, abridged: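 HepG2, transient MRTU transfection, NR–Gal4 chimera, 24 h treatment; RT-PCR plus CE fluorescence detection of reporter mRNA; gain of signal vs DMSO.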
Assay [9] deals with Retinoic acid receptor alpha (Homo sapiens) (UniProt P10276). Kind of assay: ATG_RARa_TRANS: Attagene TRANS-FACTORIAL HepG2 Assay for human Retinoic Acid Receptor alpha (RARa) (AID 2283005; active means hit-call score of the fitted dose curve at least 0.9, where 1 is the maximum). The procedure, abridged: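 HepG2 transiently transfected with multiplex GAL4-UAS reporter units including a human RARa–GAL4 chimera; 24 h compound exposure. Reporter mRNA quantified by RT-PCR, 6-FAM labeling and capillary electrophoresis; gain of signal versus DMSO.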
Sequence of Retinoic acid receptor alpha (Homo sapiens) (P10276 whole entry, looked up, the tested form may be a part): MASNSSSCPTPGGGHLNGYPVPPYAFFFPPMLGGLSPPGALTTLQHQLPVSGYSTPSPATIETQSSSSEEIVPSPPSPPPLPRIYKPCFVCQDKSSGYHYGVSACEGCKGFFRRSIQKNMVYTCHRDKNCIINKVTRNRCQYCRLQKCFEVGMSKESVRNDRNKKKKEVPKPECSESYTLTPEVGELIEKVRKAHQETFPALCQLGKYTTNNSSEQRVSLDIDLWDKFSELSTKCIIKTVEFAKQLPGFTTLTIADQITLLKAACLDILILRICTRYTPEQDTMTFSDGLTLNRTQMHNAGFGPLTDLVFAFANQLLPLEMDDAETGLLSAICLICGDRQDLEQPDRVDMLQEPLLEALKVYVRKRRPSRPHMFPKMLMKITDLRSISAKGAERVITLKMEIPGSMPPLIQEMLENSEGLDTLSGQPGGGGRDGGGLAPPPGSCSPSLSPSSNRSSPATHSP

In assay [10] the target is Peroxisome proliferator-activated receptor gamma (Homo sapiens) (UniProt P37231). Kind of assay: ATG_PPARg_TRANS: Attagene TRANS-FACTORIAL HepG2 Assay for human Peroxisome Proliferator-activated Receptor-gamma (PPARg) (AID 2283007; active means hit-call score of the fitted dose curve at least 0.9, where 1 is the maximum). The procedure, abridged: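 Read-out: reporter mRNA induction, detected by fluorescence after RT-PCR and capillary electrophoresis. Transiently transfected human HepG2 liver cells carrying a chimeric NR-Gal4 construct were dosed for 24 h; activity was fitted upward relative to DMSO.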
Sequence of Peroxisome proliferator-activated receptor gamma (Homo sapiens) (P37231 whole entry, looked up, the tested form may be a part): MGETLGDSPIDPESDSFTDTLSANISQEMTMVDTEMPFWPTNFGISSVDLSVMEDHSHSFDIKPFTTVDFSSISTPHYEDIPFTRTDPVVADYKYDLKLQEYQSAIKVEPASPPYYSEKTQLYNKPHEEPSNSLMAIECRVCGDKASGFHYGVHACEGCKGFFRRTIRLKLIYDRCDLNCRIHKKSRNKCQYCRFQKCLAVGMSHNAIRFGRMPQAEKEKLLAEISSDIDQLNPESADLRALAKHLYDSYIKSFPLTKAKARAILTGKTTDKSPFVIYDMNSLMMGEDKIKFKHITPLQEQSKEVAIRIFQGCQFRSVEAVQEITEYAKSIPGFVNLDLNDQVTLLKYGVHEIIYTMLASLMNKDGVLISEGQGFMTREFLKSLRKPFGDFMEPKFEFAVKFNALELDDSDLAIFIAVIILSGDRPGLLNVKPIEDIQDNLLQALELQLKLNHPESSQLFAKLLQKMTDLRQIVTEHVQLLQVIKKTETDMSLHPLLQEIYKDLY

For assay [11], the target named is Nuclear receptor subfamily 1 group I member 2 (Homo sapiens) (UniProt O75469). Kind of assay: ATG_PXR_TRANS: Attagene TRANS-FACTORIAL HepG2 Assay for human Pregnane X Receptor (PXR) (AID 2283008; active means hit-call score of the fitted dose curve at least 0.9, where 1 is the maximum). The procedure, abridged:
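HepG2 transfected (FuGene 6) with GAL4-UAS reporter units + PXR-Gal4 chimera; dosed 24 h. Total RNA → oligo(dT) RT → PCR → 6-FAM primer extension → HpaI cut → CE. Gain-of-signal vs DMSO.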

Assay [12] addresses human Retinoic Acid Receptor gamma (RARg), RARG (gene 5916) (UniProt P13631). Put plainly: ATG_RARg_TRANS: Attagene TRANS-FACTORIAL HepG2 Assay for human Retinoic Acid Receptor gamma (RARg) (AID 2283009; active means hit-call score of the fitted dose curve at least 0.9, where 1 is the maximum). In short, it runs like this:
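Transactivation of exogenous RARg-Gal4 fusion measured as reporter transcript induction after 24 h in transfected HepG2 cells. RNA reverse-transcribed, amplified, fluorescently labeled and resolved by capillary electrophoresis; increase relative to DMSO.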

Assay [13] concerns the target human RAR-related Orphan Receptor beta (RORb), RORB (gene 6096) (UniProt Q92753). Kind of assay: ATG_RORb_TRANS: Attagene TRANS-FACTORIAL HepG2 Assay for human RAR-related Orphan Receptor beta (RORb) (AID 2283010; active means hit-call score of the fitted dose curve at least 0.9, where 1 is the maximum). The procedure, abridged:
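Read-out is reporter mRNA induction, quantified by RT-PCR with fluorescent capillary electrophoresis, 24 h post-dose in transiently transfected HepG2 expressing exogenous NR-Gal4 chimera. Activity fitted upward versus DMSO.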

A short description of assay [14]: BSK_3C_uPAR: BioMAP Diversity Plus: 3C Assay for Urokinase-type plasminogen activator receptor (uPAR) Biomarker Activity (AID 2282998). Conditions: BioMAP 3C HUVEC, uPAR biomarker ELISA; actives raise or lower the signal. The procedure, abridged:
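HUVEC primary cells; 24 h post-dose; uPAR by ELISA; gain or loss of signal fitted bidirectionally vs DMSO baseline.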
Background: An ELISA detects its analyte on a solid surface through an enzyme-linked reagent.

Assay [15] is described as follows: BSK_3C_VCAM1: BioMAP Diversity Plus: 3C Assay for Vascular cell adhesion molecule 1 (VCAM1) Biomarker Activity (AID 2282999). Conditions: BioMAP 3C HUVEC, VCAM1 ELISA, cytokine-stimulated; actives raise or lower the signal. In short, it runs like this: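 HUVEC primary cells, 24 h compound exposure; VCAM-1 by ELISA; gain/loss of signal fitted bidirectionally vs DMSO baseline.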

Assay [16] in a line: BSK_4H_Eotaxin3: BioMAP Diversity Plus: 4H Assay for Eotaxin 3 Biomarker Activity (AID 2283000). Conditions: primary human endothelial cells (HUVEC); actives raise or lower the signal. In short, it runs like this:
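Endothelial primary cells (human umbilical vein) exposed to compound for 24 h. ELISA detection of Eotaxin-3.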

The target of assay [17] is human Peroxisome Proliferator-activated Receptor delta (PPARd), PPARD (gene 5467) (UniProt Q03181). Kind of assay: ATG_PPARd_TRANS: Attagene TRANS-FACTORIAL HepG2 Assay for human Peroxisome Proliferator-activated Receptor delta (PPARd) (AID 2283002; active means hit-call score of the fitted dose curve at least 0.9, where 1 is the maximum). In short, it runs like this: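 HepG2 cells transiently transfected with GAL4-UAS multiplexed reporter units driven by exogenous chimeric NR-GAL4 proteins; 24 h compound exposure. Reporter mRNA measured by RT-PCR, 6-FAM primer extension, HpaI digestion and capillary electrophoresis; gain of signal fitted relative to DMSO.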
Sequence of human Peroxisome Proliferator-activated Receptor delta (PPARd), PPARD (gene 5467) (Q03181 whole entry, looked up, the tested form may be a part): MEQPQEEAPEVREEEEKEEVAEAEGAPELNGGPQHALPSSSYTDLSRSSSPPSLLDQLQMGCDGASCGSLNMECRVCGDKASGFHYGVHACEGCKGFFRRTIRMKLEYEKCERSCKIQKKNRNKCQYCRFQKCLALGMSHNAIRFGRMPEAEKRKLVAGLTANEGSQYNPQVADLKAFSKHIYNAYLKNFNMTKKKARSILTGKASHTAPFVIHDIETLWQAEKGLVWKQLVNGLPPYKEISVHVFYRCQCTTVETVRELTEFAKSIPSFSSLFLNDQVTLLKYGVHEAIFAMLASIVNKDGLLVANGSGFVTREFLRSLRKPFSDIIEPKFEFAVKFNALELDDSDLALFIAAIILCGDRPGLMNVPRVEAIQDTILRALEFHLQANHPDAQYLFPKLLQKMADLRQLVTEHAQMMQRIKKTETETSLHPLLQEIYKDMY

Read-out in assay [18]: Intercellular Adhesion Molecule 1 (ICAM1), ICAM1 (gene 3383)
Kind of assay: BSK_3C_ICAM1: BioMAP Diversity Plus: 3C Assay for Intercellular Adhesion Molecule 1 (ICAM1) Biomarker Activity (AID 2283003). Conditions: primary human endothelial cells (HUVEC); actives raise or lower the signal. In short, it runs like this:
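ELISA readout of ICAM1 in human umbilical vein endothelial cells in the 3C system, taken 24 h post-dose. Gain or loss of signal versus DMSO was fitted in both directions, with SRB total-protein staining run in parallel.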

Assay [19] can be described thus: BSK_3C_Proliferation: Cell Proliferation Assessment in the BioMAP Diversity Plus: 3C Assay (AID 2283006).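 Further: potency may reflect either rise or fall in cell number versus DMSO.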 The following applies: primary human endothelial cells (HUVEC). In short, it runs like this: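 Proliferation as total protein: sulforhodamine B (0.1%) stain of TCA-fixed subconfluent human umbilical vein endothelial cells, absorbance 560 nm, 48 h after dosing. Activity fitted in both directions against DMSO baseline.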

For assay [20], the target named is human RAR-related Orphan Receptor gamma (RORg), RORC (gene 6097) (UniProt P51449). Kind of assay: ATG_RORg_TRANS: Attagene TRANS-FACTORIAL HepG2 Assay for human RAR-related Orphan Receptor gamma (RORg) (AID 2283011; active means hit-call score of the fitted dose curve at least 0.9, where 1 is the maximum). The procedure, abridged:
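Activity is scored as increase in GAL4-UAS reporter mRNA over DMSO, detected by fluorescent RT-PCR and capillary electrophoresis in HepG2 cells transiently expressing a RORg-Gal4 chimera, 24 h after dosing.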

Results filed as inconclusive are left out. Active and inactive are the calls of the source. How the source made its calls, unless noted: active means hit-call score of the fitted dose curve at least 0.9, where 1 is the maximum; inactive means score below 0.9.

Sequence of human RAR-related Orphan Receptor beta (RORb), RORB (gene 6096) (Q92753 whole entry, looked up, the tested form may be a part): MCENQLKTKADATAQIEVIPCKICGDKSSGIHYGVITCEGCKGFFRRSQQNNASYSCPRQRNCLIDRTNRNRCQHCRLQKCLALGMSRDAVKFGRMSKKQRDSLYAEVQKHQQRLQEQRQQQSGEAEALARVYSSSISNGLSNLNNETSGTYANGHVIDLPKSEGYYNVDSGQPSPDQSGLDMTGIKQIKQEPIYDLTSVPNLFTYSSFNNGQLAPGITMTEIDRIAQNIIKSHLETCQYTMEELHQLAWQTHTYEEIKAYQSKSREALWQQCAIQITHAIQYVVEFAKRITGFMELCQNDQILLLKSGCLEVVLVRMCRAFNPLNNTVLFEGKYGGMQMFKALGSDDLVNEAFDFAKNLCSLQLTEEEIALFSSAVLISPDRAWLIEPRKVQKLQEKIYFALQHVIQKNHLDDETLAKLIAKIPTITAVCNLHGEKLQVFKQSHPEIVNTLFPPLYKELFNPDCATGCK
Sequence of Cellular tumor antigen p53 (Homo sapiens) (P04637 whole entry, looked up, the tested form may be a part): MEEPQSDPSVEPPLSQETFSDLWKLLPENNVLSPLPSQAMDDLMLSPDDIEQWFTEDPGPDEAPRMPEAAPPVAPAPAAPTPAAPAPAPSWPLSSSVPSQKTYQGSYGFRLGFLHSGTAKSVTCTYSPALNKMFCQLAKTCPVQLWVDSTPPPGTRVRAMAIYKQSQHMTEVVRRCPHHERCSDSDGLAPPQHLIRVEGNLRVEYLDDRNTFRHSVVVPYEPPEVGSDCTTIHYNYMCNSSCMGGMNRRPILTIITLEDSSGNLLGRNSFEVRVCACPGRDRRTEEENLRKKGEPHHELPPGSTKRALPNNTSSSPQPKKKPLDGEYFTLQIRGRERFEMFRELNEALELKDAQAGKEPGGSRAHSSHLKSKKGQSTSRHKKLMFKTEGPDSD
Sequence of Nuclear receptor subfamily 1 group I member 2 (Homo sapiens) (O75469 whole entry, looked up, the tested form may be a part): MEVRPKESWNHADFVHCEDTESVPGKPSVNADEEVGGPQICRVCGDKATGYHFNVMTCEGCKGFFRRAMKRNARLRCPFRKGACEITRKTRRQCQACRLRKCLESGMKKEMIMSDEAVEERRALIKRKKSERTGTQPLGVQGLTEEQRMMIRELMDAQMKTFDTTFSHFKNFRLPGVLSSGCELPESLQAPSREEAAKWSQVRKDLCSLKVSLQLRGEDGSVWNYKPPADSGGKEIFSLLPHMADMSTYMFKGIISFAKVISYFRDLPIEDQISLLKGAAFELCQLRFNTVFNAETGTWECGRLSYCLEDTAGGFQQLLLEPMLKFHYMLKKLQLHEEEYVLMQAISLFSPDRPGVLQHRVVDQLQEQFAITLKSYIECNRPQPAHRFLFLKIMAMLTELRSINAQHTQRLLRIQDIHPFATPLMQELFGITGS
Sequence of human Peroxisome Proliferator-activated Receptor alpha (PPARa), PPARA (gene 5465) (Q07869 whole entry, looked up): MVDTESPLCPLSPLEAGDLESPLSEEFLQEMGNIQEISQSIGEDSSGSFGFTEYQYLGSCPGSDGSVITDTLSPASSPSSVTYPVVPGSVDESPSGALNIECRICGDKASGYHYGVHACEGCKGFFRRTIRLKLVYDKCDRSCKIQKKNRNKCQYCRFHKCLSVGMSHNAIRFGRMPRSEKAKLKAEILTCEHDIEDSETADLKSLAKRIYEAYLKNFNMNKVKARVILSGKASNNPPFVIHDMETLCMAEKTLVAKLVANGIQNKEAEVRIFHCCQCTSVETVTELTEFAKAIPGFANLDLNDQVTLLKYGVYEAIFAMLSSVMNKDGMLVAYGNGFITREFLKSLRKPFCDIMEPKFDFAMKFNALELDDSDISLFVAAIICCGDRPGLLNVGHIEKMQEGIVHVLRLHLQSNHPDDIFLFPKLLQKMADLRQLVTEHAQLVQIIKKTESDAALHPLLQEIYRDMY
Sequence of human RAR-related Orphan Receptor gamma (RORg), RORC (gene 6097) (P51449 whole entry, looked up, the tested form may be a part): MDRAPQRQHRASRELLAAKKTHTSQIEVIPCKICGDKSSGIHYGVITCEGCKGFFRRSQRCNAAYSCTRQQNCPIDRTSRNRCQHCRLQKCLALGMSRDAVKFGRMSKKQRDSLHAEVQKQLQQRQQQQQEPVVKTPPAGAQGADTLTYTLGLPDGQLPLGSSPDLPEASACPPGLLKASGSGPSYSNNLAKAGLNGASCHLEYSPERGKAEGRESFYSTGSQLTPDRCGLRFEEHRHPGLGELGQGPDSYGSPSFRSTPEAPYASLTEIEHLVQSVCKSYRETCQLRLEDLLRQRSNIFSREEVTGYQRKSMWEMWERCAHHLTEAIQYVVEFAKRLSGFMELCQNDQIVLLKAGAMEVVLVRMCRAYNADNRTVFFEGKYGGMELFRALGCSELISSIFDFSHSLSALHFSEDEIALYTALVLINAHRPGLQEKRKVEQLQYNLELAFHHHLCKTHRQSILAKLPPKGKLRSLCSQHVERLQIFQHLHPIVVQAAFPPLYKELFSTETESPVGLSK
Sequence of human Retinoic Acid Receptor beta (RARb), RARB (gene 5915) (P10826 whole entry, looked up, the tested form may be a part): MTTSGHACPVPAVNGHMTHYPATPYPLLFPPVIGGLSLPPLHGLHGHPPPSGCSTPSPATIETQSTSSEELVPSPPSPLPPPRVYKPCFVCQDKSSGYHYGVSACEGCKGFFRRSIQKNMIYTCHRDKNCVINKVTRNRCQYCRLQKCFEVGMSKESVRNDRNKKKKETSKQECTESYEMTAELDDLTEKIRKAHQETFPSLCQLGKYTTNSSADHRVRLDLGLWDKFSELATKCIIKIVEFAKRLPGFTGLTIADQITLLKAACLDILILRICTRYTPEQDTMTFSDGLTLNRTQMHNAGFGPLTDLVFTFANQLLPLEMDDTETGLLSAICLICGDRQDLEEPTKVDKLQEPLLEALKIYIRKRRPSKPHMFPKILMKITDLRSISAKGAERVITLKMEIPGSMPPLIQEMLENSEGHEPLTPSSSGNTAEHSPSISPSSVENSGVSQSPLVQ

For `O=C1CCCCCCCCCCC(=O)OCCO1`, the call in assay [1], in [2], in [3], in assay [4], in assay [5] and in assay [6] was inactive. For the same molecule, the outcome in [7], in assay [8], in [9], in assay [10], in assay [11] and in [12] was inactive. Further, the outcome in assay [13] was inactive.

On to `C/C=C\C/C=C/CCCCCCCCOC(C)=O`, for which the molecule was called inactive in [1], in assay [2], in assay [14], in assay [7], in assay [17] and in assay [18]. Also, in [13], the molecule was called inactive. The AC50 (as a rule, the midpoint of the concentration-response curve, whichever way the signal moves) was 42.8 µM (active) in assay [3]; 26.8 µM (active) in assay [4]; 39.5 µM (active) in [5]; 162 µM (active) in assay [6]; 26 µM (active) in [15]; 28.9 µM (active) in assay [16]. Also, the half-maximal activity concentration (AC50) in assay [19] is 22.3 µM (active); in assay [10], 8.89 µM (active); in assay [11] it was 40.8 µM (active).

`CC(=O)CC(N)=O`: the call in assay [1], in assay [2], in [3], in assay [4], in assay [5] and in [6] was inactive. For the same molecule, the call in assay [7], in assay [17] and in [11] was inactive.

Consider `CCC(CO)CO`, for which the call in [1], in assay [2], in assay [3], in assay [4], in [5] and in assay [6] was inactive. Moreover, the molecule was called inactive in assay [7], in [8], in assay [11], in [13] and in assay [20].

Regarding `CC(=O)c1ccc[nH]1`, the outcome in assay [1], in [2], in assay [3], in assay [4], in assay [5] and in assay [6] was inactive. The outcome in assay [7], in [17], in assay [9], in assay [10] and in assay [20] was inactive.

The values are drawn from PubChem BioAssay (EPA / NIEHS).
